Among the test systems are NCI-H23 lung; NCI-H226 lung; NCI-H322M lung; HOP-62 NSCLC; NCI-H460 lung; HOP-92 NSCLC; NCI-H522 lung; A549/ATCC NSCLC; 786-0 renal; COLO 205 colon; DU-145 prostate; K-562 leukemia; MALME-3M melanoma; MDA-MB-231 breast; RXF 393 renal; SF-268 CNS; SF-295 CNS; SF-539 CNS; UACC-257 melanoma; M14 melanoma.
Common to all, as to experiment: NCI-60 one-dose screen, 48 h (100 = growth as untreated, 0 = no growth, -100 = all killed)
Holding throughout (settings): 10 µM unless noted

This is part of a sample that, as a whole, favours compounds with a hit. Of some 83,000 tested, about 20% had one in any assay.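 Interpretation: 100, growth as untreated; towards 0, rising growth inhibition; 0, no net growth; 0 to -100, cell death. Compounds scoring below 10 were considered active.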 Values without a mark were called inactive. Activity calls are given as the source filed them.

For the molecule `FC(F)(F)c1ccccc1-c1cn2c(ccc3ccccc32)n1`, the growth with NCI-H23 lung is 85.3%; in the test with NCI-H226 lung it was 77.5%; in the test with NCI-H322M lung, 96.1%; in the test on HOP-62 NSCLC, 60.4%; in the test with NCI-H460 lung, 85.3%; in the test on HOP-92 NSCLC, 79.9%. In addition, the growth with NCI-H522 lung is 49%; with A549/ATCC NSCLC it was 80%; with 786-0 renal it was 94.9%; in the test on COLO 205 colon, 102%; in the test with DU-145 prostate it was 104%; with K-562 leukemia, 29.8%. Also, the growth is 65.1% in the test on MALME-3M melanoma; 69.5% in the test on MDA-MB-231 breast; 84.4% with RXF 393 renal; 90.3% with SF-268 CNS; 62.1% in the test on SF-295 CNS; 78.6% in the test on SF-539 CNS. For the same molecule, the growth in the test with UACC-257 melanoma was 70.3%; with M14 melanoma, 60.3%.
In the case of `COc1ccc(-c2nc(/C=N/Nc3cc(C)nc4ccc(Cl)cc34)c(C)o2)cc1`, the growth with NCI-H23 lung was 42.1%; in the test on NCI-H226 lung, 75.6%; in the test on NCI-H322M lung, -92.5% (active); in the test on HOP-62 NSCLC it was 83.2%; with NCI-H460 lung, -89.2% (active); in the test with HOP-92 NSCLC, -84.8% (active). Moreover, the growth was -85.2% (active) in the test with NCI-H522 lung; -91.6% (active) with A549/ATCC NSCLC; -87.5% (active) in the test with 786-0 renal; -72.8% (active) with COLO 205 colon; -94.1% (active) with DU-145 prostate; -35% (active) in the test with K-562 leukemia. Moreover, the growth with MALME-3M melanoma was -90.9% (active); in the test with MDA-MB-231 breast it was -95.9% (active); in the test on RXF 393 renal, -96.8% (active); with SF-268 CNS it was -71.8% (active); with SF-295 CNS, -73.5% (active); with SF-539 CNS, -90% (active). In addition, the growth is 104% in the test with UACC-257 melanoma and -75.6% (active) in the test on M14 melanoma.
`CC[N+](CC)=c1cc2oc3cc(N(C)C)ccc3nc-2cc1C`: the growth in the test with NCI-H23 lung was 8.14% (active); in the test on NCI-H226 lung, 79%; with NCI-H322M lung, -28.4% (active); in the test on HOP-62 NSCLC, 18.3%; in the test on NCI-H460 lung, 36.4%; with HOP-92 NSCLC it was 63.9%. The growth in the test with NCI-H522 lung was -43.8% (active); in the test with A549/ATCC NSCLC, 36.5%; in the test with 786-0 renal it was 70.4%; in the test with COLO 205 colon, -9.82% (active); with DU-145 prostate, 73.8%; in the test on K-562 leukemia, 55.2%. The growth with MALME-3M melanoma was -25.5% (active); in the test with MDA-MB-231 breast it was 8.42% (active); in the test on RXF 393 renal it was 81.7%; with SF-268 CNS it was 2.86% (active); in the test with SF-295 CNS, 17.7%; with SF-539 CNS, 22.2%. Besides, the growth was -28% (active) in the test on UACC-257 melanoma and 18.2% with M14 melanoma.
Regarding `CCCCCCCCCCCCCCCCCCNC(=O)[C@H]1CSC(c2ccc(OC)cc2O)N1` (stereo not given in full), the growth in the test with NCI-H23 lung was 83.3%; in the test on NCI-H226 lung, 90.4%; with NCI-H322M lung, 67.5%; with HOP-62 NSCLC it was 63.9%; in the test on NCI-H460 lung, 13.4%; in the test on HOP-92 NSCLC it was 66%. Besides, the growth was 65.8% with NCI-H522 lung; 73.8% with A549/ATCC NSCLC; 82.2% in the test on 786-0 renal; 97.1% in the test on COLO 205 colon; 22.5% with DU-145 prostate; 25.7% in the test with K-562 leukemia. The growth with MALME-3M melanoma was 96.6%; in the test on MDA-MB-231 breast it was 38.1%; with RXF 393 renal, 32.5%; in the test with SF-268 CNS it was 50.6%; in the test on SF-295 CNS, 93%; in the test with SF-539 CNS, 66%. Besides, the growth in the test on UACC-257 melanoma was 88.3%; in the test on M14 melanoma, 65.3%.
In the case of `CN(C)CCN1C(=O)c2ccc3c4c(ccc(c24)C1=O)C(=O)N(CCN=C=S)C3=O`, the growth in the test with NCI-H23 lung is -61.7% (active); in the test on NCI-H226 lung, -94.7% (active); with NCI-H322M lung, -94.1% (active); in the test with HOP-62 NSCLC, -96.3% (active); with NCI-H460 lung, -43.5% (active); in the test on HOP-92 NSCLC it was -79.5% (active). In addition, the growth was -93.8% (active) in the test with NCI-H522 lung; -52.8% (active) in the test on A549/ATCC NSCLC; -81.3% (active) in the test with 786-0 renal; -87.9% (active) in the test on COLO 205 colon; -97.1% (active) with DU-145 prostate; -29.7% (active) in the test with K-562 leukemia. Besides, the growth with MALME-3M melanoma is -63.7% (active); with MDA-MB-231 breast, -84.5% (active); in the test with RXF 393 renal, -98.5% (active); in the test on SF-268 CNS it was -89% (active); in the test on SF-295 CNS, -71.7% (active); with SF-539 CNS, -81.7% (active). For the same molecule, the figures for the growth in the test on UACC-257 melanoma and in the test on M14 melanoma were -95.3% (active) and -77.5% (active), respectively.
As for `C=C1C(=O)O[C@@H]2[C@@H]3O[C@@](C)(CC/C=C(\C)CCC[C@@H]2C)[C@H](O)C[C@@H]13`, the growth in the test with NCI-H23 lung is 81.6%; in the test with NCI-H226 lung, 65.7%; with NCI-H322M lung, 97.3%; with HOP-62 NSCLC, 81.2%; in the test on NCI-H460 lung, 89.8%; in the test with HOP-92 NSCLC, 1.79% (active). Besides, the growth was -16.5% (active) with NCI-H522 lung; 95.3% in the test with A549/ATCC NSCLC; 79.1% in the test with 786-0 renal; 47.1% in the test with COLO 205 colon; 50.1% in the test on DU-145 prostate; 18.6% in the test with K-562 leukemia. In addition, the growth in the test with MALME-3M melanoma is 55.2%; in the test with MDA-MB-231 breast, 68.2%; with RXF 393 renal, 27%; with SF-268 CNS it was 67.9%; with SF-295 CNS, 81.8%; with SF-539 CNS, 58.3%. For the same molecule, the growth is 67.9% with UACC-257 melanoma and -1.2% (active) in the test on M14 melanoma.

The values are drawn from PubChem BioAssay (NCI).
